Test system: Vero E6 infected with SARS-CoV-2
Assay: inhibition of SARS-CoV-2 cytopathic effect; higher = more antiviral protection, active = above 15
Settings: 48 h

Measured: inhibition of SARS-CoV-2 cytopathic effect

C=CC(=O)Nc1cc(Nc2nccc(-c3cn(C)c4ccccc34)n2)c(OC)cc1N(C)CCN(C)C [osimertinib]
inactive: 1 nM 1.08% | 8.33 nM 0.08% | 100 nM -5.65% | 833.33 nM -10.8% | 10000 nM -16.5%

C=C(C)[C@@H]1[C@H]2OC(=O)[C@@H]1[C@]1(O)C[C@H]3O[C@]34C(=O)O[C@H]2[C@]14C [picrotoxinin]
inactive: 1 nM -2.53% | 8.33 nM -1.67% | 100 nM -2.12% | 833.33 nM -3.39% | 10000 nM -2.53%

O.O=[Si]=O.O=[Si]=O.O=[Si]=O.O=[Si]=O.[O]=[Mg].[O]=[Mg].[O]=[Mg]
inactive: 1 nM -4.07% | 8.33 nM 0.07% | 100 nM -1.66% | 833.33 nM 5.91% | 10000 nM 8.79%

C=C[C@@H]1C[C@]1(NC(=O)[C@@H]1C[C@@H](Oc2ncc(OC)c3ccc(Cl)cc23)CN1C(=O)[C@@H](NC(=O)OC(C)(C)C)C(C)(C)C)C(=O)NS(=O)(=O)C1CC1 [asunaprevir]
inactive: 1 nM -0.2% | 8.33 nM 0.38% | 100 nM 3.96% | 833.33 nM 2.81% | 10000 nM -1.88%

CCNC(=O)[C@H]1O[C@@H](n2cnc3c(N)nc(NCCc4ccc(CCC(=O)O)cc4)nc32)[C@H](O)[C@@H]1O
inactive: 1 nM -1.55% | 8.33 nM -1.11% | 100 nM -2.43% | 833.33 nM -1.74% | 10000 nM 1.23%

O=c1cc(N2CCOCC2)oc2c1ccc1ccccc12
inactive: 1 nM -1.26% | 8.33 nM 2.98% | 100 nM -0.06% | 833.33 nM 0.08% | 10000 nM -1.32%

C#C[C@]1(O)CC[C@H]2[C@@H]3CCC4=CC(=O)CC[C@]4(C)[C@H]3CC[C@@]21C [ethisterone]
inactive: 1 nM 2.99% | 8.33 nM 3.61% | 100 nM 2.08% | 833.33 nM -0.95% | 10000 nM 2.77%

O=C(O)c1ccccc1Nc1cccc(C(F)(F)F)c1 [flufenamic-acid]
inactive: 1 nM -1.93% | 8.33 nM 0.57% | 100 nM -0.92% | 833.33 nM 0.82% | 10000 nM 0.1%

CCOc1cc2ncc(C#N)c(Nc3ccc(OCc4ccccn4)c(Cl)c3)c2cc1NC(=O)/C=C/CN(C)C [neratinib]
inactive: 1 nM 0.12% | 8.33 nM -2.36% | 100 nM -7.88% | 833.33 nM -0.85% | 10000 nM -8.5%

Cc1ccc(C(=O)c2ccc(CC(=O)O)n2C)cc1 [tolmetin]
inactive: 1 nM -2.48% | 8.33 nM -1.62% | 100 nM -1.05% | 833.33 nM -0.39% | 10000 nM 0.75%

CC(C)Cc1ccc(C(C)C(=O)O)cc1 (stereo not given) [ibuprofen]
inactive: 1 nM 1.03% | 8.33 nM -0.113% | 100 nM -0.0767% | 833.33 nM 1.1% | 10000 nM -0.35%

CCC(C)(C)c1ccc(CC(C)CN2C[C@@H](C)O[C@@H](C)C2)cc1 (stereo not given in full) [amorolfine]
inactive: 1 nM 1.24% | 8.33 nM 0.11% | 100 nM 1.63% | 833.33 nM 3.07% | 10000 nM 1.19%
